Molecules are shown by their SMILES. The source made the active and inactive calls. Calls come from the whole dose curve; as a rule, active = well fitted curve in the direction sought with a large enough effect in the repeat runs; inconclusive = weak or mixed curves; inactive = flat fitted curve, though single readings scatter.

The source of these data is PubChem BioAssay (Tox21).
% is set by controls: 0 for no effect and ±100 for the full control effect.

The assay can be described thus: qHTS assay to test for compound auto fluorescence at 460 nm (blue) in HepG2 cells (AID 720687). The note with it: autofluorescence 405/460 nm, 1 h; series mostly up to 91.3 µM. A digest of the protocol:
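Blue-channel autofluorescence (Ex/Em 405/460 nm, triamterene-equivalent) was measured after 1 hr compound exposure at 37 C, 5% CO2. Cells were HepG2, plated overnight at 37 C in MEM plus 10% FBS.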
`Cc1ncc([C@@H](CCCCCCc2ccc3c(n2)NCCC3)CC(=O)O)cn1`: the outcome was inactive.

`O=C1NC(=O)C2CC=CCC12` (stereo not given): the result was inactive.

As to `CCCCc1nc(Cl)c(CO)n1Cc1ccc(-c2ccccc2-c2nn[nH]n2)cc1`, the call was inactive.

`Cc1ccccc1N=C(N)N=C(N)N`: the result was inactive.

Consider `C1CCC2(CCCCO2)OC1`, for which the call was inactive.

With `CC[N+](CC)(CC(=O)Nc1c(C)cccc1C)Cc1ccccc1` (tested in a mixture with another compound), the molecule was called inactive.

On to `O=C(O)Cc1csc(-c2ccc(Cl)cc2)n1`, for which the result was inactive.

Take `CC(=O)NC(=O)c1ccccc1O`: the result was inactive.

With `Cc1nc2ccc(CN(C)c3ccc(C(=O)N[C@@H](CCC(=O)O)C(=O)O)s3)cc2c(=O)[nH]1`, the call was inactive.

Turning to `NC(CCC(=O)O)C(=O)O` (stereo not given), the call was inactive.

As for `CCOC(=O)OC(C)OC1=C(C(=O)Nc2ccccn2)N(C)S(=O)(=O)c2ccccc21` (stereo not given), the outcome was inactive.

As for `N[C@@H](CCC(=O)O)C(=O)O`, the result was inactive.

Consider `CCCC[N+](C)(CCCC)CCCC`, for which the call was inactive.

For the molecule `CO[C@@]1(NC(=O)C(C(=O)O)c2ccc(O)cc2)C(=O)N2C(C(=O)O)=C(CSc3nnnn3C)CO[C@@H]21` (stereo not given in full), the fluorescence, % of fluorescent control was 0.208% [at 18.6 µM] (inactive).

As to `C=CC(=O)OCCCl`, the molecule was classed as inactive.

As to `CCC(C(=O)NC(=O)NC(C)=O)c1ccccc1` (stereo not given), the molecule was called inactive.

With `CCCCOC(=O)CCC(C)=O`, the molecule was classed as inactive.

Turning to `C[N+]12CCC(CC1)C(OC(=O)C(O)(c1ccccc1)c1ccccc1)C2` (stereo not given), the fluorescence, % of fluorescent control is 0.0552% [at 18.6 µM] (inactive).

Consider `CCCCCCCCCC[N+](C)(C)[O-]`, for which the call was inactive.

As for `CC(C)(N)C#N`, the call was inactive.
